# Test results: publication PMC7862700, “An all-to-all approach to the identification of sequence-specific readers for epigenetic DNA modifications on cytosine”
# What was measured:
# Test in all cases: DAPPL (digital affinity profiling via proximity ligation, sequencing); 10 mM Tris-HCl pH 7.5, 50 mM NaCl, 1 mM DTT, 4% glycerol, room temperature, 30 min; GST-TFs on glutathione beads, 16-mer random dsDNA library, 0.1% formaldehyde crosslink after washing; high values mean tight binding
# [1] = target: T1, FLI1 (Homo sapiens, UniProt Q01543 1-452); details: protein: recombinant; tags: N-terminal GST; dsDNA, one strand shown
# T1 sequence: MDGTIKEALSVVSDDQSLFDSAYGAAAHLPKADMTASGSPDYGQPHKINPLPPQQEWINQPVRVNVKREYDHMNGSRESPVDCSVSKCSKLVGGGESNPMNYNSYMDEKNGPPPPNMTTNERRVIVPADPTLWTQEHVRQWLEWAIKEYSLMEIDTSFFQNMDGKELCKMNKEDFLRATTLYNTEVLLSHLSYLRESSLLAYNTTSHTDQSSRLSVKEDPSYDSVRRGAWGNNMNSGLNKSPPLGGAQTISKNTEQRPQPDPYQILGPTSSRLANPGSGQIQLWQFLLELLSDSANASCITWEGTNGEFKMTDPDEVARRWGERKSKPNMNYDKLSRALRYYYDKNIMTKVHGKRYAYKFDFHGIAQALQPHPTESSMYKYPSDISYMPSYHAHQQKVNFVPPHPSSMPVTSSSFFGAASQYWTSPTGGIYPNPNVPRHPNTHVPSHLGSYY
# Method in brief: (§1)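 GST fusions of human transcription factors were expressed in yeast and captured with glutathione beads. Once given DNA barcodes and pooled alongside a tag-only sample, they were incubated for 30 min at room temperature with 200 nmole of a random double-stranded 16-mer DNA library in Tris/NaCl/DTT/glycerol buffer, then washed, crosslinked (0.1% formaldehyde), proximity-ligated, PCR-amplified and sequenced on an Illumina NextSeq500. The binding signal of each hexamer is its read frequency for a factor divided by its frequency for the tag-only sample.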
# [2] = target: T2, ELK1 (Homo sapiens, UniProt P19419 1-428); details: protein: recombinant; tags: N-terminal GST; dsDNA, one strand shown
# T2 sequence: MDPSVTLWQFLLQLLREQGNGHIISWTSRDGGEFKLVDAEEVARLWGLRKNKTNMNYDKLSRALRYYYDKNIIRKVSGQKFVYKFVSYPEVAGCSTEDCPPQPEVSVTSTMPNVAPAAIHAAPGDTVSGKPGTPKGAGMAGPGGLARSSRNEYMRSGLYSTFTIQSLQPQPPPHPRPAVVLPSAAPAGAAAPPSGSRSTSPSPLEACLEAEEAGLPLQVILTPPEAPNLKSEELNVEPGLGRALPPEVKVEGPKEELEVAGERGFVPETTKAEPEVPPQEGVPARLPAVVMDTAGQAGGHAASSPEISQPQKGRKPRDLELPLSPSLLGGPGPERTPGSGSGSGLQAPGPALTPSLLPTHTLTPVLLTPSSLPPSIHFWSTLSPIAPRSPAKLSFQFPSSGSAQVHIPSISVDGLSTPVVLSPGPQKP
# Method in brief: as §1
# [3] = target: T3, GABPA (Homo sapiens, UniProt Q06546 1-454); details: protein: recombinant; tags: N-terminal GST; dsDNA, one strand shown
# T3 sequence: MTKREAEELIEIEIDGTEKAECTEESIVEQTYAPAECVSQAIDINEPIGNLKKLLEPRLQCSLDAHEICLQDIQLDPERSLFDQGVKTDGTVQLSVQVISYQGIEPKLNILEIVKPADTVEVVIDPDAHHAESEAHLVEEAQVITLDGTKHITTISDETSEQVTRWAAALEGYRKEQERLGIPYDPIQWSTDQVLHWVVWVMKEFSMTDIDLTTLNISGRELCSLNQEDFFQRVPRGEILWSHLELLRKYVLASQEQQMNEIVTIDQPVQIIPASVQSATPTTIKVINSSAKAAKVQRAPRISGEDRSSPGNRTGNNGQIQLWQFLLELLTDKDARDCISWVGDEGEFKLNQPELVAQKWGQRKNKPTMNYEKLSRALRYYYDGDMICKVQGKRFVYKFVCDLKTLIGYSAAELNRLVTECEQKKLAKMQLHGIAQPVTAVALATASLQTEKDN
# Method in brief: as §1
# [4] = target: T4, ERG (Homo sapiens, UniProt P11308 1-479); details: protein: recombinant; tags: N-terminal GST; dsDNA, one strand shown
# T4 sequence: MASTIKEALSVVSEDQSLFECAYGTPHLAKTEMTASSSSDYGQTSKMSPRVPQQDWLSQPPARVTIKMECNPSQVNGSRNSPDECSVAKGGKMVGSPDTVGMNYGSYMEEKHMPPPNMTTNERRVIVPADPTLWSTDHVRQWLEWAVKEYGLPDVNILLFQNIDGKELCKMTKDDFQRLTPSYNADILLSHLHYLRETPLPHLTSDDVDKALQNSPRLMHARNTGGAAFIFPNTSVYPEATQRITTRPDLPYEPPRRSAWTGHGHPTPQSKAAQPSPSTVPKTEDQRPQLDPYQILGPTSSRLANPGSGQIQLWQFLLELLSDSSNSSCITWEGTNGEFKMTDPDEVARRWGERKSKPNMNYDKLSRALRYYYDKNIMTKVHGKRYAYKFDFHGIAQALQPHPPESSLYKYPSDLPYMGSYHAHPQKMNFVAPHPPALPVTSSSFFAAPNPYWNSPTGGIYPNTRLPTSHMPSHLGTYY
# Method in brief: as §1
# [5] = target: ELF1 (Homo sapiens, UniProt P32519 1-619); details: protein: recombinant; tags: N-terminal GST; dsDNA, one strand shown
# Method in brief: as §1
# [6] = target: T5, EHF (Homo sapiens, UniProt Q9NZC4 1-300); details: protein: recombinant; tags: N-terminal GST; dsDNA, one strand shown
# T5 sequence: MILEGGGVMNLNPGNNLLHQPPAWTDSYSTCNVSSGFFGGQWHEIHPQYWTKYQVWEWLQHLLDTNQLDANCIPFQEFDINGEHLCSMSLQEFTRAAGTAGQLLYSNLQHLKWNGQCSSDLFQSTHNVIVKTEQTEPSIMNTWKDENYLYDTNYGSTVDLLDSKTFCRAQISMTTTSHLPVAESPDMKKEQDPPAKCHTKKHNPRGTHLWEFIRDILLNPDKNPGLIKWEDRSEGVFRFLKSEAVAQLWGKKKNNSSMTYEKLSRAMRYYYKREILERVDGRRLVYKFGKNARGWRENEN
# Method in brief: as §1
# [7] = target: SPI1 (Homo sapiens, UniProt P17947 1-270); details: protein: recombinant; tags: N-terminal GST; dsDNA, one strand shown
# Method in brief: as §1
# [8] = target: SPIB (Homo sapiens, UniProt Q01892 1-262); details: protein: recombinant; tags: N-terminal GST; dsDNA, one strand shown
# Method in brief: as §1
# [9] = target: T6, ELK3 (Homo sapiens, UniProt P41970 1-407); details: protein: recombinant; tags: N-terminal GST; dsDNA, one strand shown
# T6 sequence: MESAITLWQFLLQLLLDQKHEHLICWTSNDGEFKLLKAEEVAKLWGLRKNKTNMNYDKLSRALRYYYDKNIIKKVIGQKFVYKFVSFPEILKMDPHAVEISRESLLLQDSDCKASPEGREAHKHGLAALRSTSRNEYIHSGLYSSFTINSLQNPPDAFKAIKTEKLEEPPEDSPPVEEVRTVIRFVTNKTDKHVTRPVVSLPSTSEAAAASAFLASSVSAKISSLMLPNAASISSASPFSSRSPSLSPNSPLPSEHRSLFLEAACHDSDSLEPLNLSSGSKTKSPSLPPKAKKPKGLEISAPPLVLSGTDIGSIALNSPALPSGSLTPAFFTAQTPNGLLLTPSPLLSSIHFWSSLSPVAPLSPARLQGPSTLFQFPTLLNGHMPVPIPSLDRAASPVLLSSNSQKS
# Method in brief: as §1
# [10] = target: T7, FEV (Homo sapiens, UniProt Q99581 1-238); details: protein: recombinant; tags: N-terminal GST; dsDNA, one strand shown
# T7 sequence: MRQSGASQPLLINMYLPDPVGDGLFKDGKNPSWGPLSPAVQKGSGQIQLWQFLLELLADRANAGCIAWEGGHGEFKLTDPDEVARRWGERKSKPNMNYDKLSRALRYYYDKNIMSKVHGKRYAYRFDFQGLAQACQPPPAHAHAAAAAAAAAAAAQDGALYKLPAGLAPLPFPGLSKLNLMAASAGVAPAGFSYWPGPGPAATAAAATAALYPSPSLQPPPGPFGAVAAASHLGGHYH
# Method in brief: as §1
# [11] = target: ETV5 (Homo sapiens, UniProt P41161 1-510); details: protein: recombinant; tags: N-terminal GST; dsDNA, one strand shown
# Method in brief: as §1
# [12] = target: HSF1 (Homo sapiens, UniProt Q00613 1-529); details: protein: recombinant; tags: N-terminal GST; chain copies: 3; dsDNA, one strand shown
# Method in brief: as §1
# [13] = target: T8, SPIC (Homo sapiens, UniProt Q8N5J4 1-248); details: protein: recombinant; tags: N-terminal GST; dsDNA, one strand shown
# T8 sequence: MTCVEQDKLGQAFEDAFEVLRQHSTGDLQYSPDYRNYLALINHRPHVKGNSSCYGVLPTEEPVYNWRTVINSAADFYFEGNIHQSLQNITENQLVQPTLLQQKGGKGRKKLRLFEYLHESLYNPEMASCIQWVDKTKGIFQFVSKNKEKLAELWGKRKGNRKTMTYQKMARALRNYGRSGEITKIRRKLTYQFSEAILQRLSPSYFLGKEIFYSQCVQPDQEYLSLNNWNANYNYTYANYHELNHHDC
# Method in brief: as §1
# [14] = target: ELF4 (Homo sapiens, UniProt Q99607 1-663); details: protein: recombinant; tags: N-terminal GST; dsDNA, one strand shown
# Method in brief: as §1
# [15] = target: T9, ELK4 (Homo sapiens, UniProt P28324-2 1-405); details: protein: recombinant; tags: N-terminal GST; dsDNA, one strand shown
# T9 sequence: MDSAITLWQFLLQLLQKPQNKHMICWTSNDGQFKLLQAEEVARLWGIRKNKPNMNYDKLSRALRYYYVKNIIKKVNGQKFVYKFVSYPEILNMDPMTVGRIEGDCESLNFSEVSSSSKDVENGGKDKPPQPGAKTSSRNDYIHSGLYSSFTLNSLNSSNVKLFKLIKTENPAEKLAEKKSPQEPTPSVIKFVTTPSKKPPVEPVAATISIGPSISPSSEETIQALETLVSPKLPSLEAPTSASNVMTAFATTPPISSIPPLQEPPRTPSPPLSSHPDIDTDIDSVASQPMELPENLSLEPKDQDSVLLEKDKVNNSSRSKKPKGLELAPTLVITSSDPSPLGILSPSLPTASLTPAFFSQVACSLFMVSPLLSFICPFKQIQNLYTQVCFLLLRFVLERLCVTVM
# Method in brief: as §1
# [16] = target: T10, ETV2 (Homo sapiens, UniProt O00321 1-342); details: protein: recombinant; tags: N-terminal GST; dsDNA, one strand shown
# T10 sequence: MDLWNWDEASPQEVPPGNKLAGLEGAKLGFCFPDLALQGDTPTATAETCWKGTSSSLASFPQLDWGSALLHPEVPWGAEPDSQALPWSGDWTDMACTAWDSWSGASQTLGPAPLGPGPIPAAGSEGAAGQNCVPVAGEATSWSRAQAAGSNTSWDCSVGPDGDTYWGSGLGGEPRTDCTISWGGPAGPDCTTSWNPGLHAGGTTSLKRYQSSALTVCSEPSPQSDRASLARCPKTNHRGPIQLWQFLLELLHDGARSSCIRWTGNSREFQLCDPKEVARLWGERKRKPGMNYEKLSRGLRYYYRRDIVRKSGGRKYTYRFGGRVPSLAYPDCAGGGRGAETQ
# Method in brief: as §1
# [17] = target: T11, ELF3 (Homo sapiens, UniProt P78545 1-371); details: protein: recombinant; tags: N-terminal GST; dsDNA, one strand shown
# T11 sequence: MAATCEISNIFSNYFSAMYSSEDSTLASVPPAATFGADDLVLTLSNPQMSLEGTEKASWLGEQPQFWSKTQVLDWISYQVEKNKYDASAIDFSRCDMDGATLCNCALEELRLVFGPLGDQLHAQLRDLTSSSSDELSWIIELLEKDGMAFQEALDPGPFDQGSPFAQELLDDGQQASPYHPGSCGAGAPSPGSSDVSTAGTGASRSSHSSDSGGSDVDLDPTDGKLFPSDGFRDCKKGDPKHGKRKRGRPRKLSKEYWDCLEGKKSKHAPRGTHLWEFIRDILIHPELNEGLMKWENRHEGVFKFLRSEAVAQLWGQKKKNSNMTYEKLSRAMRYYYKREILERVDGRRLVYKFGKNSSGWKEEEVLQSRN
# Method in brief: as §1
# [18] = target: CRX (Homo sapiens, UniProt O43186 1-299); details: protein: recombinant; tags: N-terminal GST; dsDNA, one strand shown
# Method in brief: as §1
# [19] = target: ETV1 (Homo sapiens, UniProt P50549 1-477); details: protein: recombinant; tags: N-terminal GST; dsDNA, one strand shown
# Method in brief: as §1
# Chain of HSF1 (Q00613 whole entry): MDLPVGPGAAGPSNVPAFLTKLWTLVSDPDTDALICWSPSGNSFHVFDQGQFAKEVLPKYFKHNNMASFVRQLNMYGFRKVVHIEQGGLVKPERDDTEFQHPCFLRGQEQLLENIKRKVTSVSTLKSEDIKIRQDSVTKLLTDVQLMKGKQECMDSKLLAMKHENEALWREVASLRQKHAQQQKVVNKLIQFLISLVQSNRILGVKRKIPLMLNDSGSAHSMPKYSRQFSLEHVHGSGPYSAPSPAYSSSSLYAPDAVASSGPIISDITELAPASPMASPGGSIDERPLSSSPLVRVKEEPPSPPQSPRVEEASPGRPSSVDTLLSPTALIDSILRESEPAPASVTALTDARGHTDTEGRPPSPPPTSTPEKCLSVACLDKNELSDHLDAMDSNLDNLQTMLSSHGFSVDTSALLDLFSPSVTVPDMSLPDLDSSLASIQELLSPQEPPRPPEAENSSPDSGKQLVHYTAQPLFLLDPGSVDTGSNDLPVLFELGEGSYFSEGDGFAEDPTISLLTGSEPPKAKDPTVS
# Chain of ELF4 (Q99607 whole entry): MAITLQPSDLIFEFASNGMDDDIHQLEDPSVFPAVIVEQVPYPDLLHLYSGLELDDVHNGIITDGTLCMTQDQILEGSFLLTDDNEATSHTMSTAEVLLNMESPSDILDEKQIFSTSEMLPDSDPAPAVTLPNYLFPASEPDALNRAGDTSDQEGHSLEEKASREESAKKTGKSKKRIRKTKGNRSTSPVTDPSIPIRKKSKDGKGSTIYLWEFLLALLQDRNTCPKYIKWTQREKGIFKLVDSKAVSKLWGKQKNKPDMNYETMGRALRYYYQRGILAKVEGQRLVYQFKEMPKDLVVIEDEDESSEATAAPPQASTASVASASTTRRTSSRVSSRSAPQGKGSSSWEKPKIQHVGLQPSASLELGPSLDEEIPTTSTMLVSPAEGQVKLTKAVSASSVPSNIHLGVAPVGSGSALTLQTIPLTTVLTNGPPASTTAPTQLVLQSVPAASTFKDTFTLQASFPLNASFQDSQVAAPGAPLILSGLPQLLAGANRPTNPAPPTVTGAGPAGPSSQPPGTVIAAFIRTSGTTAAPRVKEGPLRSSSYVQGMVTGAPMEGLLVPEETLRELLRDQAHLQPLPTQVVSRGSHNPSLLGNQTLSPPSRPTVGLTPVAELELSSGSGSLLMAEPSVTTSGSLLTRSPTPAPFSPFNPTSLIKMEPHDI
# Chain of ELF1 (P32519 whole entry): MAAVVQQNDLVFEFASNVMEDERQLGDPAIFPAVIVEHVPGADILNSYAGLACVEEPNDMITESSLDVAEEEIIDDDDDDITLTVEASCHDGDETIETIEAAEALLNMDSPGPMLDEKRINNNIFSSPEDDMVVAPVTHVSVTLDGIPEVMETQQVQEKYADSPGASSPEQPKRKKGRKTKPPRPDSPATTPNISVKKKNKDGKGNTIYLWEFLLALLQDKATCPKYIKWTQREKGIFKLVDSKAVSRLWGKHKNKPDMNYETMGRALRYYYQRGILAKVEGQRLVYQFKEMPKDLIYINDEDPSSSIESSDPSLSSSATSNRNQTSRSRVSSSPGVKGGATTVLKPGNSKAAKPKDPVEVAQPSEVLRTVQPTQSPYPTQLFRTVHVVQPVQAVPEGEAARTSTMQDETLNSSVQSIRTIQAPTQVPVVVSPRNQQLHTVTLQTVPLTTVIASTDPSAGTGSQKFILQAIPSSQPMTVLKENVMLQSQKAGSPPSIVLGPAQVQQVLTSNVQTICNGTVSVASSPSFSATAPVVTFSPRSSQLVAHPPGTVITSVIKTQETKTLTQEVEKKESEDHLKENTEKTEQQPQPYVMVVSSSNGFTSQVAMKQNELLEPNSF
# Chain of ETV1 (P50549 whole entry): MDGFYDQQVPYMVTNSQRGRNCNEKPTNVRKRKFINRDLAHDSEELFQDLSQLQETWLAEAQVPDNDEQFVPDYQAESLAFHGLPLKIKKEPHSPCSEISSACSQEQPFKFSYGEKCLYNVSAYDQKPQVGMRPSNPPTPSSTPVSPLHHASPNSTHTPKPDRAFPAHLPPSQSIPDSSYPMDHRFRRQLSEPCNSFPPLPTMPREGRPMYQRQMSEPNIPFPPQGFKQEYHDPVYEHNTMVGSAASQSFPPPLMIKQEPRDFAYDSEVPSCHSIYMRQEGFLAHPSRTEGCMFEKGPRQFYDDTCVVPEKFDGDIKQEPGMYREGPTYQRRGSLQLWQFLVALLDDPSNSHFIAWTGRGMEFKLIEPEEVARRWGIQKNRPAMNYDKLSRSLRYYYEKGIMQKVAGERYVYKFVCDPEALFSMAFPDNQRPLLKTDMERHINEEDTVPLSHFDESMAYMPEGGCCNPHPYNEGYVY
# Chain of CRX (O43186 whole entry): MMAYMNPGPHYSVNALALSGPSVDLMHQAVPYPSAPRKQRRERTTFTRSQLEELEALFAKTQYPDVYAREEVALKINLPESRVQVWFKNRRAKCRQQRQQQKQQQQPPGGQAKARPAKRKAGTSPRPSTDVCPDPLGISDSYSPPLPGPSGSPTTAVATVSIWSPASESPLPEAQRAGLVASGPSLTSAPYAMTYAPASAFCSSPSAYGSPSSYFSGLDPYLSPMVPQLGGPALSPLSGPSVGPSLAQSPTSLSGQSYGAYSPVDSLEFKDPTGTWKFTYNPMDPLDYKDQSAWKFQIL
# Chain of ETV5 (P41161 whole entry): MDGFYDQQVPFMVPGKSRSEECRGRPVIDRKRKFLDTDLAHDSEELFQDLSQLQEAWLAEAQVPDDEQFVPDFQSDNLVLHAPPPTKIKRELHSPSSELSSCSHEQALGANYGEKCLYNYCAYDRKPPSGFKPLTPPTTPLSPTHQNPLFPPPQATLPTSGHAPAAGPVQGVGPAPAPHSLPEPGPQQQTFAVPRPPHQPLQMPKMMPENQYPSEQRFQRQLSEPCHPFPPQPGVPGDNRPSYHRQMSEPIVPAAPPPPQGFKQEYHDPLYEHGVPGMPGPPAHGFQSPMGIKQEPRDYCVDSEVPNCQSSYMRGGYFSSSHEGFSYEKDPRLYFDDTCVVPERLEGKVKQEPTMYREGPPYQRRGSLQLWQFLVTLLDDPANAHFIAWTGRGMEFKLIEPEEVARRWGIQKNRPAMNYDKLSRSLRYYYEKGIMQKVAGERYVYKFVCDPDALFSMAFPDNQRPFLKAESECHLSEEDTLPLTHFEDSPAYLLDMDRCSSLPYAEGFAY
# Chain of SPIB (Q01892 whole entry): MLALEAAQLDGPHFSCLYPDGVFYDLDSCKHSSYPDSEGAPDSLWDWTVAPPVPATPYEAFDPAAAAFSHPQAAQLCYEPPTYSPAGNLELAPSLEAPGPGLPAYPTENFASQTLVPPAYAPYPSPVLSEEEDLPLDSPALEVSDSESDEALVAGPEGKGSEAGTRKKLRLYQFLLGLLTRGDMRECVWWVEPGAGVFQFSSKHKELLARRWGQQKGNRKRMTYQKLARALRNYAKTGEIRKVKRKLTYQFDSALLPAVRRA
sequence,measurement,setting,value
TTTCGA,binding signal,[1],"1.36 fold enrichment (6-mer frequency, TF over GST control)"
same,binding signal,[2],"1.45 fold enrichment (6-mer frequency, TF over GST control)"
same,binding signal,[3],"1.51 fold enrichment (6-mer frequency, TF over GST control)"
same,binding signal,[4],"1.37 fold enrichment (6-mer frequency, TF over GST control)"
same,binding signal,[5],"1.56 fold enrichment (6-mer frequency, TF over GST control)"
same,binding signal,[6],"1.49 fold enrichment (6-mer frequency, TF over GST control)"
same,binding signal,[7],"1.35 fold enrichment (6-mer frequency, TF over GST control)"
same,binding signal,[8],"1.48 fold enrichment (6-mer frequency, TF over GST control)"
same,binding signal,[9],"1.52 fold enrichment (6-mer frequency, TF over GST control)"
same,binding signal,[10],"1.48 fold enrichment (6-mer frequency, TF over GST control)"
same,binding signal,[11],"1.54 fold enrichment (6-mer frequency, TF over GST control)"
same,binding signal,[12],"2.5 fold enrichment (6-mer frequency, TF over GST control)"
same,binding signal,[13],"1.18 fold enrichment (6-mer frequency, TF over GST control)"
same,binding signal,[14],"1.57 fold enrichment (6-mer frequency, TF over GST control)"
same,binding signal,[15],"1.5 fold enrichment (6-mer frequency, TF over GST control)"
same,binding signal,[16],"1.32 fold enrichment (6-mer frequency, TF over GST control)"
same,binding signal,[17],"1.39 fold enrichment (6-mer frequency, TF over GST control)"
same,binding signal,[18],"1.86 fold enrichment (6-mer frequency, TF over GST control)"
same,binding signal,[19],"1.5 fold enrichment (6-mer frequency, TF over GST control)"
